Experiment [1] can be described thus: A549 cell viability effects, profiling panel, calcein-AM fluorescence, 48 h, basal (AID 1162). To be noted: higher = more signal.
The nature of experiment [2]: adipocyte viability effects, profiling panel, cell-based, 3T3-L1 adipocytes, calcein-AM fluorescence, 48 h, basal (AID 1163). To be noted: 3T3-L1 adipocytes viability, higher = more signal.
Experiment [3] can be described thus: HepG2 cell viability effects, profiling panel, calcein-AM fluorescence, 48 h, basal (AID 1164). To be noted: higher = more signal.
Experiment [4] is described as follows: MM1S cell viability effects, profiling panel, calcein-AM fluorescence, 48 h, basal (AID 1165).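 Also: viability of MM1S multiple myeloma cells under basal unstimulated conditions.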 To be noted: higher = more signal.
Experiment [5] can be described thus: basal RPMI8226 viability, no added stimulus, profiling panel, cell-based, calcein-AM fluorescence, 48 h, PK04 Diversity Set (AID 1166).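 Also: cells grown under basal conditions without added stimulus.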 The conditions noted are these: RPMI8226 myeloma viability, higher = more signal.
The nature of experiment [6]: basal HepG2 mitochondrial membrane potential changes, profiling panel, cell-based, JC-1 fluorescence, 24 h, 100 nL compound (AID 1167). To be noted: higher = more signal.
Experiment [7] can be described thus: basal 3T3-L1 adipocyte mitochondrial potential changes, profiling panel, cell-based, JC-1 fluorescence, 3T3-L1 adipocytes, 24 h, 100 nL compound (AID 1168). The conditions noted are these: JC-1 mitochondrial fluorescence, higher = more signal, called active from +8 up or from −8 down.
The nature of experiment [8]: basal RPMI8226 mitochondrial membrane potential changes, profiling panel, cell-based, JC-1 fluorescence, 24 h, 100 nL compound (AID 1169). To be noted: RPMI8226 myeloma, JC-1 mitochondrial potential fluorescence, higher = more signal.
A short description of experiment [9]: basal MM1S mitochondrial membrane potential changes, profiling panel, cell-based, JC-1 fluorescence, 24 h, 100 nL compound (AID 1170). To be noted: higher = more signal.
The nature of experiment [10]: A549 lung cancer cell viability effects, profiling panel, resazurin fluorescence, 24 h, PK04 Diversity Set (AID 1171). To be noted: higher = more signal, called active from +8 up or from −8 down. For orientation: Alamar Blue is a resazurin reagent that responds to reducing activity.

Each structure is given as a SMILES string. Activity calls are given as the source filed them.
Also: test concentration not given here.

Turning to `COC(=O)[C@@]1(Cc2ccc(OC)cc2)[C@H]2c3cc(C(=O)N(C)C)n(C[C@H](O)CO)c3C[C@H]2CN1C(=O)c1ccccc1`, the z-score in experiment [1] was -0.93; in [2], -0.503; in [3], -0.285; in experiment [4] it was -1.99; in experiment [5], -1.79; in experiment [6] it was 0.906. The z-score is -0.871 (inactive) in [7], -0.847 in experiment [8], -1.03 in experiment [9] and -0.816 (inactive) in [10].

`CCCC[C@@H]1C[C@H]1[C@@H](NC(=O)c1ccccc1)c1ccc(C(F)(F)F)cc1`: the z-score is -1.46 in experiment [1]; -0.999 in [2]; -0.959 in experiment [3]; 0.256 in experiment [4]; -0.372 in experiment [5]; 0.494 in [6]. The z-score in [7] is -0.259 (inactive); in [8], 0.677; in experiment [9], -1.24; in experiment [10] it was -0.0143 (inactive).

In the case of `CCOC(=O)c1ccc(NC(=O)O[C@H]2[C@H](OC(=O)Nc3ccc4c(c3)OCO4)[C@H](OC(=O)Nc3ccc4c(c3)OCO4)[C@@H](OC)O[C@@H]2CO)cc1`, the z-score in experiment [1] is -0.83; in experiment [2], 0.529; in experiment [3] it was -1.02; in experiment [4] it was -0.982; in experiment [5], -1.21; in experiment [6], -0.691. For the same compound, the z-score in experiment [7] is -0.289 (inactive); in experiment [8], -0.576; in [9], -1.09; in experiment [10], -0.824 (inactive).

In the case of `[N-]=[N+]=Nc1ccccc1C[C@]1(C(=O)N2CCOCC2)N=C(c2ccc(OCCCO)cc2)O[C@H]1c1ccccc1`, the z-score in experiment [1] is 0.375; in experiment [2], 0.854; in experiment [3], 1.58; in [4] it was -0.35; in experiment [5], -0.911; in experiment [6], 1.99. Besides, the z-score is 1.18 (inactive) in experiment [7], -1.18 in experiment [8], -0.438 in [9] and 0.0917 (inactive) in experiment [10].

Take `OCC1CC(c2ccccc2)=NO1` (stereo not given): the z-score in experiment [1] is 0.71; in [2] it was 0.311; in [3] it was -0.0218; in experiment [4], 0.554; in [5] it was -0.676; in [6] it was 0.883. For the same compound, the z-score is -0.765 (inactive) in experiment [7], 0.527 in experiment [8], -0.201 in experiment [9] and 0.281 (inactive) in experiment [10].

On to `COCCOC(=O)N1C(=O)[C@@]2(c3cc(C#CC4=CCCCC4)ccc31)[C@H](c1ccc(OCCO)cc1)N1[C@H](c3ccccc3)[C@H](c3ccccc3)OC(=O)[C@H]1[C@@H]2C(=O)N1CCN(c2ncccn2)CC1`, for which the z-score in experiment [1] is -0.471; in experiment [2], 1.18; in experiment [3], 0.47; in experiment [4], -0.759; in experiment [5], -0.774; in experiment [6], 0.955. The z-score in experiment [7] was 1.46 (inactive); in experiment [8], -0.333; in experiment [9], -1.01; in [10] it was 0.468 (inactive).

For the compound `CCOC(=O)C1=CC[C@@H](c2cccc(Cl)c2)N(S(=O)(=O)c2ccc(C)cc2)C1`, the z-score in experiment [1] was -0.236; in [2], 0.472; in experiment [3], 0.46; in [4], -1.14; in experiment [5], -0.789; in experiment [6] it was 0.584. In addition, the z-score is 1.34 (inactive) in experiment [7], -0.043 in [8], -0.51 in [9] and -0.617 (inactive) in experiment [10].

With `CC(C)C(CO)N1C(=O)[C@@H]2C3C(=O)OCCC/C=C\[C@H]3OC23C=CCN(C(C)(C)C)C(=O)[C@@H]13` (stereo not given in full), the z-score in experiment [1] was -0.444; in experiment [2] it was -0.496; in [3], -0.972; in experiment [4], 0.724; in experiment [5] it was 0.851; in experiment [6], -0.3. The z-score in [7] was 0.306 (inactive); in [8], 0.0508; in experiment [9] it was -0.351; in experiment [10] it was -0.265 (inactive).

In the case of `COC(=O)[C@@]1(Cc2ccc(OC)cc2)[C@@H]2C(=CC(=O)[C@H]2CC(=O)C(=O)N(C)C)CN1C(=O)c1ccccc1`, the z-score was -1.85 in experiment [1]; 0.271 in experiment [2]; -1.12 in [3]; -2.29 in experiment [4]; -4.37 in experiment [5]; 0.607 in experiment [6]. Further, the z-score is -0.283 (inactive) in [7], -0.843 in experiment [8], -1.16 in experiment [9] and -1.34 (inactive) in experiment [10].

For `Cc1ccc(S[C@]2(C(=O)NCC(F)(F)F)CC(=O)N(C3CCCCC3)[C@@H]2c2ccc(CO)cc2I)cc1`, the z-score in experiment [1] was 0.335; in experiment [2] it was 0.66; in experiment [3], 0.133; in [4], -2.65; in experiment [5], -1.91; in experiment [6], -0.807. Also, the z-score was -0.482 (inactive) in [7], -0.445 in experiment [8], 0.176 in [9] and 0.741 (inactive) in [10].

Turning to `C=C(/C(=C/C[C@H](OC(C)=O)c1ccccc1OCCO)c1cc(C(=O)OC)ccc1OC)C(C)C`, the z-score in experiment [1] was -0.297; in experiment [2], 1.77; in experiment [3], -0.644; in experiment [4] it was -1.2; in experiment [5], -1.75; in [6], 1.14. For the same compound, the z-score in experiment [7] was 1.16 (inactive); in experiment [8], 0.0903; in experiment [9], 1.08; in [10] it was 0.0515 (inactive).

With `COc1cc(OC)c(C(O)C2C=CC3C(=O)N(C)C(=O)C3N2NC(=O)OC(C)(C)C)cc1Br` (stereo not given), the z-score is 0.521 in experiment [1]; -0.23 in experiment [2]; 0.25 in experiment [3]; -0.591 in experiment [4]; 0.442 in experiment [5]; -1.05 in experiment [6]. In addition, the z-score was -0.0401 (inactive) in experiment [7], 0.0442 in experiment [8], 1.18 in experiment [9] and -0.503 (inactive) in experiment [10].

Regarding `CN1C(=O)C2C=CC(C(O)C#Cc3ccccc3)N(Nc3ccccc3)C2C1=O` (stereo not given), the z-score in experiment [1] was -1.12; in experiment [2], -0.341; in [3] it was -0.255; in experiment [4], -1.05; in [5] it was -0.398; in [6] it was -1.36. In addition, the z-score was 0.39 (inactive) in experiment [7], -1 in [8], -1 in experiment [9] and 0.699 (inactive) in experiment [10].

As for `C=CCC(OC(C)=O)[C@@H]1[C@@H](N(Cc2cc3ccccc3o2)C(=O)c2ccc(-c3ccccc3)cc2)c2cc(OCCCO)ccc2N1C(=O)c1ccc2ccccc2c1` (stereo not given in full), the z-score is 0.48 in [1]; 1 in experiment [2]; 0.063 in experiment [3]; 0.532 in experiment [4]; 0.299 in experiment [5]; 1.81 in experiment [6]. The z-score in experiment [7] was -1.11 (inactive); in [8], 0.868; in experiment [9] it was 0.32; in [10] it was 0.457 (inactive).

Consider `COC(=O)c1c(CC[C@@H](CO)NC(=O)N[C@H](Cn2cc(C3(O)CCCCC3)nn2)C(C)C)oc(C(C)=O)c1C(=O)OC`, for which the z-score is -0.233 in experiment [1]; 1.36 in [2]; -0.134 in experiment [3]; -0.722 in experiment [4]; 0.0074 in [5]; 0.74 in experiment [6]. The z-score is 0.595 (inactive) in [7], 0.355 in [8], -0.202 in [9] and -1.06 (inactive) in [10].

The record behind these values is PubChem BioAssay.
